This is a sample that favours compounds with a hit; in the whole collection about 2.9% have one here.
EBNA-1 inh: blocks EBNA-1 binding to DNA; inhibition, % at 14.8 µM; hit rate 0.34% among 300,000; EBNA-1 DNA binding, fluorescence polarization; in the data active = inhibition above about 28%
PAFAH1B2 inh: PAFAH1B2 (human) inhibition | AID 492953 | recombinant PAFAH1B2, FP-rhodamine activity probe, fluorescence polarization | inhibition, % at 3.39 µM | P68402 | hit rate 1.2% among 340,000;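 active = inhibition above the mean of all tested compounds plus 3 SD, cut at about 24% in these data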
Target sequence (P68402 whole entry, looked up): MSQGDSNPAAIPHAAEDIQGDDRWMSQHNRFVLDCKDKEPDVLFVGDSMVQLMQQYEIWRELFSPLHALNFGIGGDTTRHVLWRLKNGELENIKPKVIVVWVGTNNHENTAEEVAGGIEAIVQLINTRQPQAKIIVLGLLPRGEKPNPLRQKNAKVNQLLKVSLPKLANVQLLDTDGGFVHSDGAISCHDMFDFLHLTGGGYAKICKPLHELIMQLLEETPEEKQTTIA
rCAG binder: molecules binding r(CAG) RNA repeats. r(CAG) RNA repeat, TO-PRO-1 dye displacement fluorescence. inhibition, % at 3 µM. hit rate 1.3% among 370,000;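 active = inhibition above the plate cutoff, the mean of all test compounds on that plate plus 3 SD, cut at about 35% in these data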;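 also: higher means more dye released from RNA so lower well fluorescence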
ZTA counter: ZTA (EBV) inhibition in EBNA-1 counter-screen; ZTA-DNA binding, fluorescence polarization; inhibition, % at 11 µM; hit rate 0.15% among 320,000; P03206; in the data active = inhibition above about 33%
Target sequence (P03206 whole entry, looked up): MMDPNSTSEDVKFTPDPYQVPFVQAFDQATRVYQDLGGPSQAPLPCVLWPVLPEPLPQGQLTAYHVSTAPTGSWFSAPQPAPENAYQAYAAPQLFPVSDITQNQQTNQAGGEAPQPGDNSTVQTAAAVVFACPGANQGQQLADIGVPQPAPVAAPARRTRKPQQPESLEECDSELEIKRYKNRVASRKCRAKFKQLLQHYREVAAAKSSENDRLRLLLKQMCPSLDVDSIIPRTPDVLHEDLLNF
PAFAH1B3 FP inh: PAFAH1B3 (human) inhibition. hit rate 0.28% among 340,000. inhibition, % at 3.39 µM. recombinant PAFAH1B3, FP-rhodamine probe, fluorescence polarization;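 active = inhibition above the screen-wide average of all tested compounds plus 3 SD, cut at about 25% in these data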
Target sequence (Q15102 whole entry, looked up): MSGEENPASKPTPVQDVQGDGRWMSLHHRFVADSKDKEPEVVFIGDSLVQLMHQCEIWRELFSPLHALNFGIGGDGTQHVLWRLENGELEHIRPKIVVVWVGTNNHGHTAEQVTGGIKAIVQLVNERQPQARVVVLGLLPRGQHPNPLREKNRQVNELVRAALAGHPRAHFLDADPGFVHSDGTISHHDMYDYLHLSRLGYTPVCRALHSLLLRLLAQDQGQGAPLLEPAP
PAFAH2 inh: inhibitors of human PAFAH2; AID 492956; hit rate 0.99% among 340,000; recombinant PAFAH2, FP-rhodamine activity probe, fluorescence polarization; inhibition, % at 3.39 µM;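 active = inhibition above the mean over all tested compounds plus 3 SD, cut at about 30% in these data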;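 also: inhibitors block probe labeling of enzyme so polarization drops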
Zta DNA confirm: confirmation of Epstein-Barr virus ZTA DNA binding inhibitors; shares compounds with ZTA counter; Zta-ZRE DNA binding, fluorescence polarization; inhibition, % at 11.1 µM; hit rate 30% among 320; AID 2361;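 active = mean inhibition across triplicate runs above the hit threshold derived for the original primary screen, cut at about 33% in these data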
EBNA1 counter: blocks EBNA-1 DNA binding in ZTA counter-screen; shares compounds with ZTA counter; fluorescence polarization; inhibition, % at 14.8 µM; 320 tested, under 10 active; AID 2362; call rule not given here
Numbers stand for hits; 0 = inactive; - = not tested or not shown; + = active, no number.

SMILES | EBNA-1 inh | PAFAH1B2 inh | rCAG binder | ZTA counter | PAFAH1B3 FP inh | PAFAH2 inh | Zta DNA confirm | EBNA1 counter
CCNc1ccc2noc3c2c1C(=O)c1ccccc1-3 | 0 | 114 | 0 | 63 | 104 | 114 | 0 | 0
COc1cccc(NC(=S)N2CCc3cc(OC)c(OC)cc3C2)c1 | 0 | 0 | 0 | 48 | 0 | 0 | 0 | 0
O=S(=O)(Nc1ccc(S(=O)(=O)Nc2ccccc2)cc1)c1ccccc1 | 0 | 0 | 0 | 0 | 0 | 0 | - | -
O=C(COC(=O)c1cccnc1Cl)Nc1cccc(S(=O)(=O)N2CCOCC2)c1 | - | 0 | 0 | - | 0 | 0 | - | -
O=c1[nH]c(-c2ccc(Cl)cc2)nc(=S)[nH]1 | 0 | 0 | 0 | 46 | 0 | 0 | 0 | 0
CC(C)N(C(=O)Nc1ccc2nsnc2c1)C(C)C | 0 | - | 0 | 74 | - | - | 0 | 0
COc1ccc(Cn2cc(COC(=O)N3CCOCC3)nn2)cc1 | - | - | 0 | - | - | - | - | -
Cc1cccc(N=C2NC(=O)S/C2=C\c2ccco2)c1 | 0 | 0 | 0 | 0 | 0 | 0 | - | -
CC1=CC2=NC(=O)/C(=C\c3cc(C)n(-c4ccccc4)c3C)C(=N)N2O1 | 0 | 0 | 0 | 0 | 0 | 0 | - | -
CCc1ccc2nc(N(CCCN(C)C)C(=O)c3ccc(S(=O)(=O)N4CCCc5ccccc54)cc3)sc2c1 | 0 | 0 | 0 | 37 | 0 | 0 | 0 | 0
CN(Cc1ccccc1)S(=O)(=O)c1cccc(C(=O)OCc2ccccc2Cl)c1 | - | - | 0 | - | - | - | - | -
CN(C(=O)c1cccc(C#N)c1)c1nnc(C2CCCO2)s1 (stereo unspecified) | 0 | 0 | 0 | 110 | 0 | 0 | 0 | 0
CCOc1ccc(NC(=S)Nc2ccc3nsnc3c2)cc1 | 0 | 34 | 0 | 67 | 54 | 52 | 0 | 0
CC(C)=CCN1C(=O)[C@]2(OCCC=C[C@H]2C)c2c(Br)cccc21 | - | - | 0 | - | - | - | - | -
CCCCCCCCN1C(=O)[C@@H](CC(=O)N2CCN(C(=O)c3ccco3)CC2)C[C@@]2(C(=O)OC)C1=C[C@H](COCc1ccccc1)O[C@@H]2C | - | - | 0 | - | - | - | - | -
Nc1nnc(CC(=O)N/N=C/c2ccc(-c3ccccc3)o2)s1 | 0 | 0 | 0 | 0 | 0 | 0 | - | -
Fc1ccc(/C=N/NC2=Nc3cccc4cccc2c34)cc1 | 0 | 0 | 0 | 179 | 0 | 0 | 0 | 0
CC(=O)Nc1c(-c2ccc(C(F)(F)F)cc2)nc2ncccn12 | - | - | 0 | - | - | - | - | -
c1coc(-c2nnc(-c3ccco3)nn2)c1 | 0 | 0 | 0 | 37 | 0 | 32 | 33 | 0
CC(C)C(=O)Nc1cccc(C(=O)Nc2ccccc2C(=O)O)c1 | 0 | 0 | 0 | 0 | 0 | 0 | - | -
Nc1nc(N)c2cc(Sc3ccc4ccccc4c3)ccc2n1 | 0 | - | 0 | 34 | - | - | 0 | 0
Cc1ccc(SCC(=O)Nc2cccnc2)cc1 | 0 | 0 | 0 | 0 | 0 | 0 | - | -
CN(Cc1ccccc1)S(=O)(=O)c1nnc(NC(=O)c2ccccc2)s1 | 0 | 0 | 0 | 0 | 0 | 0 | - | -
O=C(CCCCCN1C(=O)CCC1=O)Nc1ccc2c(c1)OCCO2 | 0 | 0 | 0 | 34 | 0 | 0 | 0 | 0
COc1ccc(NC(=O)CSc2nnc(-c3ccco3)c(-c3ccco3)n2)cc1OC | 0 | 0 | 0 | 0 | 0 | 0 | - | -
SMILES | EBNA-1 inh | PAFAH1B2 inh | rCAG binder | ZTA counter | PAFAH1B3 FP inh | PAFAH2 inh | Zta DNA confirm | EBNA1 counter
O=C(O)CC(NC(=O)CCc1ccccc1)c1ccc(Cl)cc1 (stereo unspecified) | 0 | 0 | 0 | 62 | 0 | 0 | 0 | 0
COc1ccc(-n2c(SCC(=O)Nc3cc(C)c(NC(=O)c4ccccc4)cc3OC)nnc2-c2cccnc2)cc1 | - | - | 0 | - | - | - | - | -
COc1ccc(Br)cc1CNc1ccc(O)cc1 | 0 | 0 | 0 | 40 | 0 | 0 | 0 | 0
COc1ccc(NC(=S)Nc2ccc3nsnc3c2)cc1 | 0 | 0 | 0 | 38 | 66 | 41 | 0 | 0
CC(C)(C(=O)Nc1nccs1)c1ccccc1 | 0 | 0 | 0 | 40 | 0 | 0 | 0 | 0
COc1cc(/C=C/C(=O)/C=C(O)/C=C/c2ccc(O)c(OC)c2)ccc1O | - | 0 | 0 | 34 | 0 | 0 | 0 | 0
COc1cccc2c1C(=O)c1c(O)c3c(c(O)c1C2=O)C[C@](O)(C(C)=O)C[C@H]3O[C@@H]1C[C@@H](N)[C@@H](O)[C@@H](C)O1 | 0 | 49 | 0 | 44 | 43 | 51 | 75 | 0
NS(=O)(=O)c1ccc(NC(=O)c2cccc(N3C(=O)c4ccccc4C3=O)c2)cc1 | 0 | 0 | 0 | 61 | 0 | 0 | 58 | 0
O=C(CCn1c(=O)[nH]c2ccccc2c1=O)N1CCN(c2ccc(Cl)cc2)CC1 | 0 | 0 | 0 | 0 | 0 | 0 | - | -
CC(=O)C1CCC2C3C=CC4=CC(=O)CCC4(C)C3CCC12C (stereo unspecified) | - | - | 0 | - | - | - | - | -
CC(C)N(Cc1cn(Cc2ccccc2)nn1)S(=O)(=O)c1ccccc1Br | - | - | 0 | - | - | - | - | -
CC(CC(=O)O)CC(=O)Nc1cc([N+](=O)[O-])ccc1O (stereo unspecified) | 0 | 0 | 0 | 0 | 0 | 0 | - | -
COc1ccc(S(=O)(=O)N2CCN(C(=O)c3cccc(S(=O)(=O)N4CCCC4)c3)CC2)cc1 | - | - | 0 | - | - | - | - | -
COc1ccc(Nc2nc(C)nc3c2oc2ccccc23)c(OC)c1 | 0 | 0 | 0 | 39 | 0 | 0 | 0 | 0
O=C(NCCN1CCC(Cc2ccccc2)CC1)C1CCCN(S(=O)(=O)c2ccc(Br)s2)C1 (stereo unspecified) | - | - | 0 | - | - | - | - | -
CCn1c(CSc2nnc(-c3ccncc3)n2CCOC)nc2cc(C(=O)O)ccc21 | 0 | 36 | 0 | 37 | 27 | 47 | 0 | 0
COc1ccc(C2=[N+](C)CCn3cccc32)c(OC)c1 | 0 | 0 | 0 | 33 | 0 | 0 | 0 | 0
O=C(C[C@@H]1C/C=C/CC[C@@H](Cc2ccc(F)cc2)C(=O)O[C@@H](c2ccccc2)CNC1=O)NCCO | - | 0 | 0 | - | 0 | 0 | - | -
O=C(Nc1ccccc1)c1ccc(Br)c(S(=O)(=O)Nc2cccnc2)c1 | 0 | 0 | 0 | 0 | 0 | 0 | - | -
O=C(NCCN1CCOCC1)c1ccc(N2CCCC2)c([N+](=O)[O-])c1 | 0 | 0 | 0 | 0 | 0 | 0 | - | -
COC(=O)[C@H](C(C)C)N(CCc1cn(Cc2ccc(C)cc2)nn1)S(=O)(=O)c1ccc(F)cc1Br | - | - | 0 | - | - | - | - | -
O=C(CSc1ncnc2scc(-c3ccccc3)c12)N1CCN(Cc2ccc3c(c2)OCO3)CC1 | 0 | 0 | 0 | 59 | 0 | 0 | 160 | 72
COc1ccc(CCC(=O)Nc2ccc3c(c2)OCCO3)cc1 | 0 | 0 | 0 | 55 | 0 | 0 | 0 | 0
CC1(C)Cc2c(sc(NC(=O)COc3cccc4ccccc34)c2C#N)C(C)(C)N1 | 0 | 0 | 0 | 48 | 0 | 0 | 51 | 0
